A selection: hits, their analogues and other compounds. The true share with any hit is near 18%.
CtBP-E1A blk: CtBP/E1A binding inhibition; AlphaScreen GST-E1A/His-CtBP binding, 1536-well; hits give low values; activity change, % (no concentration beside the values); 0.49% of 340,000 active; in the data active = activity change below about -65%; inconclusive = mostly about -30% to -63%
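Protein mix (5X: 125 nM each GST-E1A, His-CtBP) was incubated with pinned compound 2 h at 37 deg C in dark, in 50 mM Tris pH 8.0 buffer with 300 mM NaCl. Glutathione donor and nickel acceptor beads followed; AlphaScreen signal read after 1 h.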
TDP1 cell noCPT: qHTS for Inhibitors of human tyrosyl-DNA phosphodiesterase 1 (TDP1): qHTS in cells in absence of CPT | 15% of 420,000 active | AID 686978, 2013 | Potency, µM (doses to about 46.2 µM), without a hit: top-dose activity change, negative = growth inhibition, hits mostly inhibitors | DT40 Tdp1-/- hTDP1 cells, no CPT, ATP luminescence, 48 h; note: potency is the fitted concentration of half-maximal effect; nearly all actives have a fitted effect of over 55% in size
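Camptothecin absent (DMSO only). Human TDP1-complemented DT40 knockout cells, 400 cells/well, 37 °C for minimum 48 hr; ATP measured via CellTiter-Glo, 30 min dark incubation, luminescence.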
TDP1 cell CPT: growth inhibition of DT40 Tdp1-/-;hTDP1 cells with camptothecin (screen for TDP1 inhibitors). chicken DT40 Tdp1-/-;hTDP1 cells + 20 nM CPT, ATP luminescence, 48 h. Potency, µM (highest dose often 46.2 µM), for inactives: at the highest dose activity change, negative = growth inhibition, usual class: inhibitors. 12% of 420,000 active. AID 686979; note: potency is the fitted concentration of half-maximal effect; nearly all actives have a fitted effect of over 55% in size
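Cell growth measured by CellTiter-Glo luminescence after a minimum 48 h, 37 C compound exposure with 20 nM CPT in Tdp1-knockout DT40 cells stably expressing hTDP1, seeded 400/well; qHTS titration format.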
TDP1 inh: inhibitors of human tyrosyl-DNA phosphodiesterase TDP1; Potency, µM (series often up to 130 µM), for the others: at the highest dose activity change, negative = inhibition, actives largely listed as inhibitors; 0.28% of 350,000 active; AID 485290; Q9NUW8; recombinant TDP1, AlphaScreen DNA substrate cleavage; note: potency is the fitted concentration of half-maximal effect; nearly all actives have a fitted effect of over 40% in size
Target sequence (Q9NUW8 whole entry, looked up): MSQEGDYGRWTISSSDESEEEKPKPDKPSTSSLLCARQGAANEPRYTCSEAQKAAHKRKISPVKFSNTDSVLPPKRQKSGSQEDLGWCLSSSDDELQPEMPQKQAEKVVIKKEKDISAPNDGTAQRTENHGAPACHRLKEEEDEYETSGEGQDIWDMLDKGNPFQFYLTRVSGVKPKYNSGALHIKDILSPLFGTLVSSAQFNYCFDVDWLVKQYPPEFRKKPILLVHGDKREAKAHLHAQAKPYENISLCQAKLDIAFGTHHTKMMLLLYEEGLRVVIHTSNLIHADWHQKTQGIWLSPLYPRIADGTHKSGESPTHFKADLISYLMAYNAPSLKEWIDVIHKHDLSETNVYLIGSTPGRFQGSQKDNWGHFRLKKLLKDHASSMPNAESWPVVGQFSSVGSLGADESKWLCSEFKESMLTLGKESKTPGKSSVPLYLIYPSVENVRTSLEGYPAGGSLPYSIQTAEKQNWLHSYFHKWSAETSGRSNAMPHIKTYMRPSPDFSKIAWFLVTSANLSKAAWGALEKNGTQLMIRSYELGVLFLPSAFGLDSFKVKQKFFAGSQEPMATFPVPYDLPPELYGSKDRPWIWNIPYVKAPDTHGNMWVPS
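Signal: AlphaScreen proximity between streptavidin donor and anti-FITC acceptor beads on intact substrate. Reaction: Tdp1 1 nM, substrate 15 nM final, 5 min RT after 15 min compound preincubation.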
IL-1B inflam inh: blocks inflammasome-driven IL-1 beta release. THP-1 LPS/ATP IL-1B secretion, AlphaLISA, 16 h; hits give low values. activity change, % at 57.5 µM. 4.7% of 360,000 active. AID 743279; in the data active = activity change below about -50%; inconclusive = mostly about -30% to -49%
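Secreted IL-1B measured by AlphaLISA bead assay after 16 h compound exposure of THP-1 cells; compounds (final up to 57.5 uM) added 1 h before LPS (250 ng/mL) and ATP (1.25 mM) stimulation; lower signal means less secretion.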
Six1-Eya2 inh: blocks human Six1 binding to Eya2 | Q15475+O00167 | AlphaScreen GST-Six1/His-Eya2 binding, biochemical; hits give low values | activity change, % (test concentration not listed) | 0.56% of 360,000 active | AID 651725; in the data active = activity change below about -65%; inconclusive = mostly about -30% to -63%
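GST-Six1 + His-Eya2 (5X stock: 250/500 nM); Tris pH 8.0, 300 mM NaCl, 0.05% BSA, 0.02% Tween 20; GSH donor/Ni acceptor beads; 1 h 37 °C dark; AlphaScreen readout.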
Starred values were filed as active, the others as inactive; ? = inconclusive; . = no result given; [ ] = another dose, or the depositor's remark. Unless noted, calls come from the whole dose curve; as a rule, active = well fitted curve in the direction sought with a large enough effect; inconclusive = small, poorly fitted or top-dose-only effect, or another doubt; inactive = no such curve, though single readings can be large; an effect the other way counts as inactive or inconclusive. % is set by controls: 0 for no effect and ±100 for the full control effect.

SMILES	CtBP-E1A blk	TDP1 cell noCPT	TDP1 cell CPT	TDP1 inh	IL-1B inflam inh	Six1-Eya2 inh
Cc1ccc(C(=O)Nc2cc(=O)n(C)c(=O)n2C)o1	-4.2	7.6%	2.3%	8.7%	6.6	-0.6
CC1(C)Cc2c(sc3nnn(Cc4ccc(Cl)cc4)c(=O)c23)CO1	1.1	13µM*	?	0.0%	-8.9	-0.4
Cc1cc(S(=O)(=O)n2[nH]c(=O)c(CCO)c2C)c(Cl)cc1Cl	-7.2	?	16.4µM*	1.0%	-8.7	4.2
CNC(=S)N/N=C/c1ccccc1Cl	-2.7	?	?	2.3%	-50.0*	-3.3
Cc1ccc(C2C(C#N)=C(N)Oc3n[nH]c(-c4ccccc4)c32)o1 (stereo not given)	-20.5	23.1µM*	13µM*	7.9%	4.1	-18.8
CCCCNc1nc(N(C)c2ccccc2)nc(-n2ccnc2)n1	-1.2	?	?	6.8%	0.0	-4.8
COc1cccc(C=NNc2nc3ccccc3s2)c1OC	-0.4	?	1.8%	.	25.4	7.8
CC(=O)N1CCCc2cc(S(=O)(=O)N3CCC(C(=O)NCc4ccccc4)CC3)ccc21	.	?	?	4.4%	.	.
Cc1nc2c(-c3ccc(F)cc3)c(C)nn2c(C)c1CCC(=O)NC(C)CCc1ccco1 (stereo not given)	-2.7	23.1µM*	23.1µM*	-2.6%	?	-18.1
COc1cc(C)ccc1OCCSc1nc(-c2cccc(C)c2)nc2cc(=O)[nH]n12	.	20.6µM*	16.4µM*	5.3%	.	.
O=C(CCCO)NC1Cc2ccccc2C1	4.6	-1.5%	-5.3%	2.6%	26.9	9.2
O=C(COc1ccc2c(c1)oc(=O)c1ccccc12)NCC1CCC(C(=O)O)CC1 (stereo not given)	-9.7	-2.1%	5.4%	.	-13.9	-11.8
Cc1ccc(/C=C(\C#N)c2nc3ccccc3[nH]2)s1	11.0	-14.2%	2.4%	2.0%	-9.7	3.9
Cc1ccc(NS(=O)(=O)c2cc(C(=O)NCc3ccccn3)ccc2Cl)cc1	8.3	-11.5%	-8.2%	1.9%	9.6	0.8
COc1ccccc1N1CCN(C(=O)COc2ccc(C)cc2Br)CC1	-1.9	?	-16.0%	2.9%	-15.6	-3.1
COc1cccc(S(=O)(=O)NCc2ccc(C(=O)Nc3cccc(Cl)c3)cc2)c1	-4.0	25.9µM*	20.6µM*	-1.1%	?	-7.1
Cc1ccc(-c2nc3ccccc3s2)cc1S(=O)(=O)N1CCCC1	23.3	?	13µM*	-3.9%	-6.3	7.0
Nc1ccc(OCCCc2c(N)nc(N)nc2N)cc1	.	?	-29.6%	6.3%	20.0	-12.5
O=C(Nc1nc(-c2ccccn2)cs1)c1ccccc1-n1cnnn1	-98.1*	?	2.59µM*	5.1%	185.0	-90.6*
CN(CC1CCCO1)S(=O)(=O)c1ccc(C(=O)N2CCN(c3ccccc3)CC2)cc1 (stereo not given)	6.2	3.9%	27.8%	-5.3%	3.2	1.8
COc1ccccc1-c1cc(C(=O)NC(C)c2ccccc2)no1 (stereo not given)	5.6	-18.7%	?	-1.0%	-5.7	4.7
O=C(NCc1ccccc1)c1ccc2c(c1)C(=O)N(CC1CCCO1)C2=O (stereo not given)	-11.7	-5.8%	-5.7%	3.8%	-1.2	-0.6
COc1ccc(N2CCN(CCCNC(=O)C3COc4ccccc4C3)CC2)cc1 (stereo not given)	.	16.4µM*	11.6µM*	6.5%	.	.
Cc1ccc(OCCOC(=O)c2sc(=S)n(C)c2C)cc1	-0.3	-12.4%	13.7%	1.2%	50.7	-1.2
CCCCOc1ccc(Cc2cnc(N)nc2N)cc1	-5.7	?	-23.9%	2.6%	-54.8*	1.0
Clc1nc(CN2CCOCC2)nc2sc3c(c12)CCC3	-0.2	1.3%	9.6%	4.2%	-29.7	-6.5
